# Inconclusive results are not listed. The source made the active and inactive calls. How the source made its calls: active means hit-call score of the fitted dose curve at least 0.9, where 1 is the maximum; inconclusive means response in the unintended direction; inactive means score below 0.9.
# What was measured:
# [1] = molecular target: Estrogen receptor (Homo sapiens) (UniProt P03372); experiment: NVS_NR_hER: NovaScreen (NVS) Nuclear Receptor Binding Assay for human Estrogen Receptor (ER) (AID 2283348)
# Sequence of Estrogen receptor (Homo sapiens) (P03372 whole entry, looked up, the tested form may be a part): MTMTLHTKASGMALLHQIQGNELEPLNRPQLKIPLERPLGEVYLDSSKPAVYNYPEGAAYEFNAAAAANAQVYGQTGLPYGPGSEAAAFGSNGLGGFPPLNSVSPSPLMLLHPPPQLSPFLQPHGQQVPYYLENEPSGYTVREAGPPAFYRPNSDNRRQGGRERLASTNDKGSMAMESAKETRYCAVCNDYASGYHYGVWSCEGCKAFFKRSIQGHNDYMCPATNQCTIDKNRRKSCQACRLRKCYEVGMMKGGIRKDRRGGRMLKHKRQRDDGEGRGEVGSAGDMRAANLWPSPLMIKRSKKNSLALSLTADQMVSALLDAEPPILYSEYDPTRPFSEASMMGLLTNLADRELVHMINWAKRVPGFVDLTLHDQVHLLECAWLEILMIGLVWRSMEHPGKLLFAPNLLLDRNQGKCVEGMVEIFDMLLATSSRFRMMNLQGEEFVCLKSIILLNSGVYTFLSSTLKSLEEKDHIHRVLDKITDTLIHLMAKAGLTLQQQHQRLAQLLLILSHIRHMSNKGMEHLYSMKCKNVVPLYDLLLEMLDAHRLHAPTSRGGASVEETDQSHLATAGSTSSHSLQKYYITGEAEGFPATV
# In short: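 Cell-free radioligand binding with protein extracted from MCF7 cells; scintillation counting 18 hours after dosing. Loss of signal versus DMSO baseline read as displacement; primary single-concentration screen at 25 uM in duplicate, actives retested in concentration series.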
# [2] = molecular target: Estrogen receptor (Homo sapiens) (UniProt P03372); experiment: OT_ER_ERaERa_1440: Odyssey Thera (OT) 24-hour HEK293T Protein-Complementation Assay for Estrogen Receptor-alpha/-alpha Homodimer (AID 2283349);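 further: hits raise fluorescence above DMSO for agonists and antagonists alike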
# In short: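 Readout is the rise in mean fluorescence from reporter fragment complementation when ERα LBD (aa 310-547) units dimerize in HEK293T cells. Measured 24 h after dosing and analysed as increase over DMSO control.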
# [3] = molecular target: Estrogen receptor (Homo sapiens) (UniProt P03372); experiment: OT_ER_ERaERa_0480: Odyssey Thera (OT) 8-hour HEK293T Protein-Complementation Assay for Estrogen Receptor-alpha/-alpha Homodimer (AID 2283351);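 further: rise in fluorescence from reassembled reporter fragments on ERα LBD homodimer in nucleus or whole cell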
# In short: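 HEK293T, stable ERα LBD (aa 310-547) PCA homodimer; 8 h compound exposure; fluorescence intensity, laser scanning cytometer; positive fitting direction, DMSO baseline.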
# [4] = molecular target: Estrogen receptor beta (Homo sapiens) (UniProt Q92731); experiment: OT_ER_ERbERb_0480: Odyssey Thera (OT) 8-hour HEK293T Protein-Complementation Assay for Estrogen Receptor-beta/-beta Homodimer (AID 2283357);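 further: active means signal gain over DMSO baseline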
# Sequence of Estrogen receptor beta (Homo sapiens) (Q92731 whole entry, looked up, the tested form may be a part): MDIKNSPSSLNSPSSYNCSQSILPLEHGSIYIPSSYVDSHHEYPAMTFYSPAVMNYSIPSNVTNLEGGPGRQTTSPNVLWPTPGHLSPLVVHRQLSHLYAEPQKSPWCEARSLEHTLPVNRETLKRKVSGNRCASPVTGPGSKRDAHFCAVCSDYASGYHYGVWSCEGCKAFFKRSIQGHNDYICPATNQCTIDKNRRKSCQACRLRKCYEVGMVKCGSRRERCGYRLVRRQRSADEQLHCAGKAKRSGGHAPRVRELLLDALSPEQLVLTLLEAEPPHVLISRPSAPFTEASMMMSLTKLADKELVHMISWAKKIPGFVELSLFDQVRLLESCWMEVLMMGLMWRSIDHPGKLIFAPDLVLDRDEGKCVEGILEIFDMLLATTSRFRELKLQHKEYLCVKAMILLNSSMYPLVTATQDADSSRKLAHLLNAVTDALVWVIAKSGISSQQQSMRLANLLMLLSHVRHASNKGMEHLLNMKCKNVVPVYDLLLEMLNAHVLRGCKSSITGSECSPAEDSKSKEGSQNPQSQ
# In short: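 Readout: increase in mean fluorescence intensity (nucleus for agonists; nucleus plus cytoplasm for antagonists) relative to DMSO, from a reporter-fragment complementation of human ER-beta LBD homodimer in HEK293T cells dosed 8 hours.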
# [5] = molecular target: Estrogen receptor (Homo sapiens) + Estrogen receptor beta (Homo sapiens) (UniProt P03372+Q92731); experiment: OT_ER_ERaERb_0480: Odyssey Thera (OT) 8-hour HEK293T Protein-Complementation Assay for Estrogen Receptor-alpha/-beta Heterodimer (AID 2283352)
# Sequence of Estrogen receptor (Homo sapiens) + Estrogen receptor beta (Homo sapiens) (P03372 whole entry, looked up, the tested form may be a part): as the sequence (P03372 whole entry, looked up, the tested form may be a part) above
# Sequence of Estrogen receptor (Homo sapiens) + Estrogen receptor beta (Homo sapiens) (Q92731 whole entry, looked up, the tested form may be a part): as the sequence (Q92731 whole entry, looked up, the tested form may be a part) above
# In short: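 Fluorescence intensity readout from a protein-fragment complementation reporter in HEK293T; ER-alpha/ER-beta LBD heterodimer. Dosing 8 h. Gain-of-signal fit relative to DMSO negative control; laser scanning cytometry of whole-well cell population.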
# [6] = molecular target: Retinoic acid receptor alpha (Homo sapiens) (UniProt P10276); experiment: NVS_NR_hRAR_Antagonist: NovaScreen (NVS) Nuclear Receptor Binding Assay for human Retinoic Acid Alpha Receptor Antagonism (RAR) (AID 2283358)
# In short: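 Cell-free TR-FRET binding assay on extracted receptor protein, run in antagonist mode; signal read 2 hours after chemical dosing. Loss of signal was fitted relative to DMSO baseline. Screened at 25 uM in duplicate, actives followed up in concentration series.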
# [7] = molecular target: human Thyroid Receptor Alpha (TRa), THRA (gene 7067) (UniProt P10827); experiment: NVS_NR_hTRa_Antagonist: NovaScreen (NVS) Nuclear Receptor Binding Assay for human Thyroid Receptor Alpha Antagonism (TRa) (AID 2283362);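 further: activity is loss of signal relative to DMSO baseline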
# Sequence of human Thyroid Receptor Alpha (TRa), THRA (gene 7067) (P10827 whole entry, looked up): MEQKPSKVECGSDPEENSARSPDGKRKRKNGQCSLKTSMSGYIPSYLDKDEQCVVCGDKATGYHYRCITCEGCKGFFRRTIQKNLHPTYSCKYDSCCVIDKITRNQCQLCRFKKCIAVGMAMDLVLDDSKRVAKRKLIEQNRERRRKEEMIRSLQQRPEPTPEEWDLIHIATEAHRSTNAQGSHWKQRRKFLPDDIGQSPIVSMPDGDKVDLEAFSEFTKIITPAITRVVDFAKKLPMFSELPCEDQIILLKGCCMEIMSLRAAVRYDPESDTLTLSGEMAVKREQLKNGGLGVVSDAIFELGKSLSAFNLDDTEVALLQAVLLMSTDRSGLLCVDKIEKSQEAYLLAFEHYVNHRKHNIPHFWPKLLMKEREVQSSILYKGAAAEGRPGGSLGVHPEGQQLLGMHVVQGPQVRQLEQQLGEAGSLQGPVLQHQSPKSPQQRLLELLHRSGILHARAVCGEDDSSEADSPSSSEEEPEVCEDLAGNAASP
# In short: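 AlphaLISA chemiluminescent immunoassay readout, taken 1 h post-dosing in a cell-free system with extracted protein. Activity was scored as signal loss against DMSO negative control, from duplicate single-concentration (25 uM) testing followed by concentration-response follow-up.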
# [8] = molecular target: Glucocorticoid receptor (Homo sapiens) (UniProt P04150); experiment: NVS_NR_hGR: NovaScreen (NVS) Nuclear Receptor Binding Assay for human Glucocorticoid Receptor (GR) (AID 2283363);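 on AC50: activity is loss of specific radioligand binding signal relative to DMSO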
# Sequence of Glucocorticoid receptor (Homo sapiens) (P04150 whole entry, looked up): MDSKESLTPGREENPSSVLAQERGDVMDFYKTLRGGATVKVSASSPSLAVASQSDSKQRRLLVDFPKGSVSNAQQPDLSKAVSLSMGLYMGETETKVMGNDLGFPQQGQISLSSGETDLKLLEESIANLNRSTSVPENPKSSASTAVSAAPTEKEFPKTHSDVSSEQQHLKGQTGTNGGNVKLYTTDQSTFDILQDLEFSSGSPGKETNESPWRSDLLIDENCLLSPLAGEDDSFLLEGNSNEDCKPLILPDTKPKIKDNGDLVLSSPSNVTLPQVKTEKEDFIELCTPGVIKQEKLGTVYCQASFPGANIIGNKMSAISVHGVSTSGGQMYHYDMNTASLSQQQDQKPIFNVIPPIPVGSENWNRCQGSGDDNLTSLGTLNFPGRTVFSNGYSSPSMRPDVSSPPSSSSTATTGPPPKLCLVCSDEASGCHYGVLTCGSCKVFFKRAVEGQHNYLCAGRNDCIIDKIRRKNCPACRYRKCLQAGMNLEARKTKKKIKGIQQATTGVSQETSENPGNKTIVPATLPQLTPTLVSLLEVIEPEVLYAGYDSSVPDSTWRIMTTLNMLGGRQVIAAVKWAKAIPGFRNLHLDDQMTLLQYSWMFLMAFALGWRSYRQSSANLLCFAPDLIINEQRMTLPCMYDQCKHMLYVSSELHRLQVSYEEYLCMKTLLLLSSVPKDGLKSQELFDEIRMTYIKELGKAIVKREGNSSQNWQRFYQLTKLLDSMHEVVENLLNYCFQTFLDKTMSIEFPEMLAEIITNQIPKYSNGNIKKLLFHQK
# In short: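 Cell-free radioligand binding with extracted receptor protein, read by filter-based scintillation counting 16 hours after dosing. Loss of specific signal versus DMSO baseline was scored. Primary screen ran in duplicate at 25 uM; actives were followed up in concentration series.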
# [9] = molecular target: Peroxisome proliferator-activated receptor gamma (Homo sapiens) (UniProt P37231); experiment: NVS_NR_hPPARg: NovaScreen (NVS) Nuclear Receptor Binding Assay for human Peroxisome Proliferator-activated Receptor gamma (PPARg) (AID 2283370)
# Sequence of Peroxisome proliferator-activated receptor gamma (Homo sapiens) (P37231 whole entry, looked up): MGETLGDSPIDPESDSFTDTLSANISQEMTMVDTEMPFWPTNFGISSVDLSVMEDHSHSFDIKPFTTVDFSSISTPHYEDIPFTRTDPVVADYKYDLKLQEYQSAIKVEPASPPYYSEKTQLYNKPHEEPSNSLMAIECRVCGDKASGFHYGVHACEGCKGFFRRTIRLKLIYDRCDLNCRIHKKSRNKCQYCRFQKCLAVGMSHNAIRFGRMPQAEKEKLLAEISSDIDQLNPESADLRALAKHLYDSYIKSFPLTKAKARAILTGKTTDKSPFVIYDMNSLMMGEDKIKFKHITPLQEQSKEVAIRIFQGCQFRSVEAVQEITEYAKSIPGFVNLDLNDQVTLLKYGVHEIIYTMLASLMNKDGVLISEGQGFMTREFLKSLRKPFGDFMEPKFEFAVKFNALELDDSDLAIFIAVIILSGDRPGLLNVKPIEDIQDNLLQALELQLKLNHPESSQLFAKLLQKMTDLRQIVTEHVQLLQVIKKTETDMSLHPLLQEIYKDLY
# In short: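 FP read-out, 2 h post-dose, cell-free extracted receptor protein. Signal loss vs DMSO negative control = binding activity. Single-conc duplicate HTS at 25 uM; concentration-response follow-up for actives.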
# [10] = molecular target: Androgen Receptor/SRC-1 Co-activator, AR (gene 367) (UniProt P10275); experiment: OT_AR_ARSRC1_0960: Odyssey Thera (OT) 16-hour HEK293T Protein-Complementation Assay for Androgen Receptor/SRC-1 Co-activator (AID 2283353);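 further: actives raise the signal above DMSO so potency reflects increased AR and SRC-1 complex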
# In short: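 Split-Venus PCA, AR/SRC-1 fusions, stable HEK293T; 16 h compound exposure; imaged at 488 and 635 nm; N/C ratio (488 nm channel), min 400 cells/image; positive-direction fit, DMSO baseline.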
# [11] = molecular target: Androgen Receptor/SRC-1 Co-activator, AR (gene 367) (UniProt P10275); experiment: OT_AR_ARSRC1_0480: Odyssey Thera (OT) 8-hour HEK293T Protein-Complementation Assay for Androgen Receptor/SRC-1 Co-activator (AID 2283354);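 further: hits raise the complementation signal above DMSO so AC50 marks enhancers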
# In short: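 HEK293T cells stably expressing AR and SRC-1 fused to split Venus YFP fragments via (Gly4Ser)2 linkers were read 8 h after compound dosing. Complementation was imaged at 488 and 635nm, and nuclear/cytoplasmic fluorescence ratio (488nm) was taken over ≥400 cells; gain-of-signal versus DMSO.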
# [12] = molecular target: rat Androgen Receptor (AR), Ar (gene 24208) (UniProt P15207); experiment: NVS_NR_rAR: NovaScreen (NVS) Nuclear Receptor Binding Assay for rat Androgen Receptor (AR) (AID 2283366)
# In short: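 Cell-free radioligand binding on extracts of prostate from testosterone-pretreated rats, read by filter-based scintillation counting 18 h after dosing. Loss of bound signal fitted positively versus DMSO; primary screen in duplicate at 25 uM, actives followed up in concentration series.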
# [13] = molecular target: PGR (gene 5241) (UniProt P06401); experiment: NVS_NR_hPR: NovaScreen (NVS) Nuclear Receptor Binding Assay for human Progestron Receptor (PR) (AID 2283360);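 further: active means loss of bound radioligand signal versus DMSO baseline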
# Sequence of PGR (gene 5241) (P06401 whole entry, looked up): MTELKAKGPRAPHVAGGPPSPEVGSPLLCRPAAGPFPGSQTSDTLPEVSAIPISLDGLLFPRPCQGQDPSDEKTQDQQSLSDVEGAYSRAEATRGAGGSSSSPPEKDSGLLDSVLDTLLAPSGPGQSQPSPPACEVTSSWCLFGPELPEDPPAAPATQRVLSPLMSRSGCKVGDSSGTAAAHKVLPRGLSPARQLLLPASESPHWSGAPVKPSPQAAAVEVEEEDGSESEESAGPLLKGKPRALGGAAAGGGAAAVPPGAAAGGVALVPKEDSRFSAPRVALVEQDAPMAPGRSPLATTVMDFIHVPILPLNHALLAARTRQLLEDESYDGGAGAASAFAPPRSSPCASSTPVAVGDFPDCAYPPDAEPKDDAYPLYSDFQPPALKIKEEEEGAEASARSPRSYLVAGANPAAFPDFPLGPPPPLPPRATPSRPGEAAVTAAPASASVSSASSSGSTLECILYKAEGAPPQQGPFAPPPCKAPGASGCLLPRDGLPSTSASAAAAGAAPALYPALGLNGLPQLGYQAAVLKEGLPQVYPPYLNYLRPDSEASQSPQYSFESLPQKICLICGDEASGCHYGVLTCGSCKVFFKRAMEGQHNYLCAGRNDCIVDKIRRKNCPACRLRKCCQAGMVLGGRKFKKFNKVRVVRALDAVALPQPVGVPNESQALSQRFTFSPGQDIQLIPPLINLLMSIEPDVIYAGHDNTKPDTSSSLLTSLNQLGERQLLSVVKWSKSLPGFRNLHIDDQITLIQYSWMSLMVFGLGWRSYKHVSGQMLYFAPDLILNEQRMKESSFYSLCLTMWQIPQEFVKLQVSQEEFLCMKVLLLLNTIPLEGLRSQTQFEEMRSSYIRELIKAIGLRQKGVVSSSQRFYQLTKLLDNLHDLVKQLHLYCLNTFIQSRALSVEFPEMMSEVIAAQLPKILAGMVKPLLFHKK
# In short: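 Cell-free radioligand binding using receptor protein extracted from T47D cells, read by scintillation counting 18 hours after dosing. Loss of signal relative to DMSO baseline indicates displacement; primary screen single concentration 25 uM in duplicate, actives followed in concentration series.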
# [14] = molecular target: guinea pig Sigma Receptor, Non-selective Binding, SIGMAR1 (gene 100135589) (UniProt Q60492); experiment: NVS_OR_gSIGMA_NonSelective: NovaScreen (NVS) Nuclear Receptor Binding Assay for guinea pig Sigma Receptor, Non-selective Binding (AID 2283367)
# In short: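 Guinea pig brain membranes, cell-free radioligand binding; read 1 h after dosing by filter-based scintillation counting. Loss of signal vs DMSO baseline taken as displacement. Primary screen single concentration 25 uM in duplicate; actives retested in concentration series.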
# [15] = molecular target: rat Mineralocorticoid Receptor (MR), Nr3c2 (gene 25672) (UniProt P22199); experiment: NVS_NR_rMR: NovaScreen (NVS) Nuclear Receptor Binding Assay for rat Mineralocorticoid Receptor (MR) (AID 2283355)
# In short: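 Cell-free radioligand binding to MR in adrenalectomized rat brain supernatant, scintillation counted 24 h after dosing. Loss of signal versus DMSO baseline marks displacement. Primary screen in duplicate at 25 uM; actives retested as concentration series.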
# [16] = tested on: guinea pig Dopamine Transporter (DAT), gene 100714898; experiment: NVS_TR_gDAT: NovaScreen (NVS) Transporter Assay for guinea pig Dopamine Transporter (DAT) (AID 2283369);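 further: active compounds lower bound radioligand signal relative to DMSO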
# In short: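 Cell-free striatal membrane prep (guinea pig), 2 h exposure, filtration + scintillation readout of radioligand binding. Single-point 25 uM duplicate; actives rerun singleton, top conc 50 uM.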
compound,measurement,setting,value
CN1CSC(=S)N(C)C1,outcome,[1],inactive
same,outcome,[2],inactive
same,outcome,[3],inactive
same,outcome,[4],inactive
CC1(C)C(C=C(Cl)Cl)C1C(=O)OC(C#N)c1ccc(F)c(Oc2ccccc2)c1 (centres undefined),outcome,[1],inactive
same,outcome,[2],inactive
same,outcome,[5],inactive
same,outcome,[6],inactive
same,outcome,[7],inactive
same,AC50,[8],7.25 µM (active)
same,outcome,[9],inactive
CCOCN(C(=O)CCl)c1c(C)cccc1CC,outcome,[2],inactive
same,outcome,[3],inactive
CCOC1Oc2ccc(OS(C)(=O)=O)cc2C1(C)C (centres undefined),outcome,[2],inactive
same,outcome,[3],inactive
same,outcome,[5],inactive
same,outcome,[10],inactive
same,outcome,[11],inactive
same,outcome,[4],inactive
O=[N+]([O-])c1c(Cl)c(Cl)c(Cl)c(Cl)c1Cl,outcome,[2],inactive
same,outcome,[3],inactive
same,outcome,[5],inactive
same,outcome,[10],inactive
same,outcome,[11],inactive
same,outcome,[4],inactive
same,outcome,[6],inactive
same,outcome,[7],inactive
same,outcome,[8],inactive
same,outcome,[12],inactive
same,AC50,[9],38.1 µM (active)
COc1nn(CSP(=S)(OC)OC)c(=O)s1,outcome,[2],inactive
same,outcome,[3],inactive
same,outcome,[5],inactive
same,outcome,[4],inactive
same,outcome,[13],inactive
same,outcome,[7],inactive
same,outcome,[8],inactive
same,AC50,[14],10.7 µM (active)
same,outcome,[9],inactive
CNC(=O)Oc1cccc(N=CN(C)C)c1,outcome,[2],inactive
same,outcome,[3],inactive
same,outcome,[5],inactive
same,outcome,[4],inactive
COP(=S)(OC)Oc1ccc(SC)c(C)c1,outcome,[1],inactive
same,outcome,[2],inactive
same,outcome,[3],inactive
same,outcome,[5],inactive
same,outcome,[4],inactive
same,outcome,[13],inactive
same,AC50,[14],11.2 µM (active)
O=[N+]([O-])/N=C1\NCCN1Cc1ccc(Cl)nc1,outcome,[1],inactive
same,outcome,[2],inactive
same,outcome,[3],inactive
same,outcome,[5],inactive
same,outcome,[10],inactive
same,outcome,[4],inactive
same,outcome,[6],inactive
same,outcome,[7],inactive
same,outcome,[8],inactive
same,outcome,[12],inactive
same,outcome,[9],inactive
CCC(C)(NC(=O)c1cc(Cl)c(C)c(Cl)c1)C(=O)CCl (centres undefined),outcome,[2],inactive
same,outcome,[3],inactive
same,outcome,[5],inactive
same,outcome,[4],inactive
CCN(CC)C(=O)SCc1ccc(Cl)cc1,outcome,[2],inactive
same,outcome,[3],inactive
CNC(=O)Oc1ccccc1OC(C)C,outcome,[2],inactive
same,outcome,[3],inactive
same,outcome,[5],inactive
same,outcome,[4],inactive
Clc1ccccc1-c1nnc(-c2ccccc2Cl)nn1,outcome,[2],inactive
same,outcome,[3],inactive
same,outcome,[5],inactive
same,outcome,[4],inactive
COC(=O)c1ccccc1S(=O)(=O)NC(=O)N(C)c1nc(C)nc(OC)n1,outcome,[1],inactive
same,outcome,[15],inactive
same,outcome,[6],inactive
CCCN(CCC)c1c([N+](=O)[O-])cc(C(F)(F)F)cc1[N+](=O)[O-],outcome,[1],inactive
same,outcome,[2],inactive
same,outcome,[3],inactive
same,outcome,[10],inactive
same,outcome,[11],inactive
same,outcome,[12],inactive
same,outcome,[16],inactive
COC(=O)c1ccccc1CS(=O)(=O)NC(=O)Nc1nc(OC)cc(OC)n1,outcome,[1],inactive
same,outcome,[9],inactive
COP(=O)(OC)OC=C(Cl)Cl,outcome,[1],inactive
same,outcome,[2],inactive
same,outcome,[3],inactive
same,outcome,[5],inactive
same,outcome,[4],inactive
same,outcome,[13],inactive
same,outcome,[7],inactive
same,AC50,[9],6.97 µM (active)
CC1(c2ccc(Oc3ccccc3)cc2)OC(=O)N(Nc2ccccc2)C1=O (centres undefined),outcome,[2],inactive
same,outcome,[3],inactive
same,outcome,[5],inactive
same,outcome,[4],inactive
same,outcome,[6],inactive
same,outcome,[9],inactive
N#CN,outcome,[2],inactive
same,outcome,[3],inactive
same,outcome,[5],inactive
same,outcome,[4],inactive
O=C1c2ccccc2C(=O)N1SC(Cl)(Cl)Cl,outcome,[2],inactive
same,outcome,[3],inactive
same,outcome,[5],inactive
same,outcome,[4],inactive
same,outcome,[6],inactive
same,outcome,[9],inactive
CNC(=O)/C=C(\C)OP(=O)(OC)OC,outcome,[2],inactive
same,outcome,[3],inactive
same,outcome,[5],inactive
same,outcome,[4],inactive
C[C@H]1[C@H](c2ccc(Cl)cc2)SC(=O)N1C(=O)NC1CCCCC1,outcome,[1],inactive
same,outcome,[2],inactive
same,outcome,[5],inactive
same,AC50,[10],67.7 µM (active)
same,outcome,[11],inactive
same,outcome,[4],inactive
same,outcome,[13],inactive
O=S1OCC2C(CO1)C1(Cl)C(Cl)=C(Cl)C2(Cl)C1(Cl)Cl (centres undefined),outcome,[1],inactive
same,outcome,[2],inactive
same,outcome,[3],inactive
same,AC50,[10],34.5 µM (active)
same,AC50,[11],31.8 µM (active)
same,outcome,[6],inactive
same,outcome,[13],inactive
same,AC50,[8],2.29 µM (active)
same,outcome,[12],inactive
same,AC50,[16],17.7 µM (active)
same,outcome,[9],inactive
CCOc1nc(NC)nc(NC(=O)NS(=O)(=O)c2ccccc2C(=O)OC)n1,outcome,[1],inactive
same,outcome,[13],inactive
same,outcome,[7],inactive
same,outcome,[8],inactive
same,outcome,[12],inactive
same,outcome,[9],inactive
